Measured values reported in PubChem BioAssay (NCI).
Compounds without any hit were thinned out: in the full panel of roughly 79,000, 15% have a hit. Active and inactive are the calls of the source. Cut-off read from the data, not from the text of the source: active = growth inhibition above about 70%; inactive = the rest.

Experiments:
[1] = NCI Yeast Anticancer Drug Screen. Data for the rad52 strain (AID 147);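 note: 0% = growth of vehicle-treated control cultures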; details: S. cerevisiae rad52 mutant growth inhibition, active compounds read high
Outline: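 Measured: yeast growth inhibition. System: strain with a defined DNA damage repair alteration. Reference: vehicle-treated control cultures.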

[2] = NCI Yeast Anticancer Drug Screen. Data for the wt1 strain (AID 149);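 note: 0% = growth of vehicle-treated wt1 cultures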; details: S. cerevisiae wt1 strain (SPY 50644) growth inhibition, active compounds read high
Outline: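 Readout: yeast growth inhibition, normalised to vehicle controls, in the wt1 strain exposed to test compounds.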

[3] = NCI Yeast Anticancer Drug Screen. Data for the rad50EPP+ strain (AID 151);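 note: 0% = growth of vehicle-treated control cultures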; details: S. cerevisiae rad50 mutant strain, active compounds read high
Outline: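 One strain with a rad50 alteration (rad50EPP+) was compound-treated, its growth then compared to that of vehicle controls.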

[4] = NCI Yeast Anticancer Drug Screen. Data for the mgt1 strain (AID 153); details: S. cerevisiae mgt1 mutant growth inhibition, active compounds read high
Outline: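 After exposure of the mgt1 yeast mutant to compound, growth was measured and reported as inhibition compared with vehicle controls.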

[5] = NCI Yeast Anticancer Drug Screen. Data for the rad50 strain (AID 155);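 note: 0% = growth of vehicle-only cultures of the same strain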; details: S. cerevisiae rad50 strain growth inhibition, active compounds read high
Outline: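 Compounds were tested on a yeast strain with an engineered DNA damage repair alteration; the reported value is growth inhibition normalised to vehicle treatment.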

[6] = NCI Yeast Anticancer Drug Screen. Data for the mec2-1 strain (AID 157); details: S. cerevisiae mec2-1 strain, active compounds read high
Outline: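 Test agents were screened against the mec2-1 yeast strain, with defined DNA repair or cell cycle alteration. Growth was scored as inhibition against vehicle-only controls.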

[7] = NCI Yeast Anticancer Drug Screen. Data for the rad14 strain (AID 159);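 note: 0% = growth of vehicle-treated control cultures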; details: S. cerevisiae rad14 strain growth inhibition, active compounds read high
Outline: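 Compound-treated yeast with a defined DNA-repair lesion; growth inhibition normalised to vehicle-treated cultures.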

[8] = NCI Yeast Anticancer Drug Screen. Data for the sgs1 mgt1 strain (AID 161);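 note: 0% = growth of cultures given vehicle only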; details: S. cerevisiae sgs1 mgt1 strain, active compounds read high
Outline: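 Test agents were incubated with a DNA-repair-mutant yeast strain. Growth was then read and compared against vehicle-treated controls.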

[9] = NCI Yeast Anticancer Drug Screen. Data for the CLN2oe strain (AID 163);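 note: 0% = growth of vehicle-only control cultures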; details: S. cerevisiae CLN2oe strain, active compounds read high
Outline: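 Here, growth inhibition in a cell-cycle-altered yeast strain after compound exposure was quantified against vehicle control growth.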

[10] = NCI Yeast Anticancer Drug Screen. Data for the cln2 rad14 strain (AID 165);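 note: 0% = growth equal to vehicle treated cultures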; details: S. cerevisiae cln2 rad14 strain, active compounds read high
Outline: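 Growth of compound-exposed yeast (cln2 rad14 genotype) measured and expressed as inhibition relative to vehicle.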

[11] = NCI Yeast Anticancer Drug Screen. Data for the bub3 strain (AID 167); details: S. cerevisiae bub3 mutant strain, active compounds read high
Outline: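 Growth of a checkpoint-deficient yeast mutant is measured after compound exposure. Values represent inhibition relative to vehicle.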

[12] = NCI Yeast Anticancer Drug Screen. Data for the wt2 strain (AID 169);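 note: 0% = growth of vehicle-treated yeast cultures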; details: S. cerevisiae wt2 strain growth inhibition, active compounds read high
Outline: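 Genetically defined yeast strains from a DNA-repair/cell-cycle panel were used. Compound-exposed yeast growth was measured, and the inhibition was calculated relative to vehicle treatment.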

[13] = NCI Yeast Anticancer Drug Screen. Data for the mlh1 strain (AID 171);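 note: 0% = growth of vehicle-treated control cultures of the same strain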; details: S. cerevisiae mlh1 strain growth inhibition, active compounds read high
Outline: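 Here the genetically defined yeast mutant is grown with each compound, and the extent to which its growth falls below that of vehicle-exposed cells is reported.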

[14] = NCI Yeast Anticancer Drug Screen. Data for the sgs1 strain (AID 173);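 note: 0% = growth of vehicle-only control cultures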; details: S. cerevisiae sgs1 mutant, active compounds read high
Outline: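 Relative growth inhibition, referenced to vehicle, was determined in a yeast strain with a defined alteration affecting DNA damage repair or cell cycle control after compound exposure.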

[15] = NCI Yeast Anticancer Drug Screen. Data for the mlh1 rad18 strain (AID 175); details: S. cerevisiae mlh1 rad18 strain growth inhibition, active compounds read high
Outline: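 In this whole-cell yeast screen, a strain with altered DNA damage repair is challenged with compound, and its growth is measured against matched vehicle-treated controls.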

[16] = at 5.0 µM (retest, dose inferred, filed as 0.5)
[17] = at 50.0 µM (retest, dose inferred, filed as 5.0)

Measured: growth inhibition

O=[N+]([O-])c1cc2no[n+]([O-])c2cc1N1CCCCC1
active: [1]; at 11.0 µM 98% | [1]; at 33.0 µM 96% | [1]; at 100.0 µM 95% | [2]; at 11.0 µM 99% | [2]; at 33.0 µM 98% | [2]; at 100.0 µM 97% | [3]; at 3.7 µM 83% | [3]; at 11.0 µM 98% | [3]; at 33.0 µM 99% | [3]; at 100.0 µM 98% | [4]; at 11.0 µM 98% | [4]; at 33.0 µM 98% | [4]; at 100.0 µM 98% | [5]; at 11.0 µM 93% | [5]; at 33.0 µM 96% | [5]; [17] 74% | [5]; at 50.0 µM 90% | [5]; at 100.0 µM 95% | [6]; at 3.7 µM 82% | [6]; at 11.0 µM 98% | [6]; at 33.0 µM 98% | [6]; [17] 93% | [6]; at 50.0 µM 92.8% | [6]; at 100.0 µM 97% | [7]; at 11.0 µM 99% | [7]; at 33.0 µM 99% | [7]; at 100.0 µM 98% | [8]; at 50.0 µM 92.4% | [9]; at 11.0 µM 96% | [9]; at 33.0 µM 97% | [9]; at 100.0 µM 97% | [10]; at 50.0 µM 90.7% | [11]; at 11.0 µM 71% | [11]; at 33.0 µM 96% | [11]; at 50.0 µM 91.3% | [11]; at 100.0 µM 96% | [12]; at 3.7 µM 74% | [12]; at 11.0 µM 99% | [12]; at 33.0 µM 99% | [12]; at 100.0 µM 98% | [13]; at 11.0 µM 98% | [13]; at 33.0 µM 99% | [13]; at 100.0 µM 100% | [14]; at 3.7 µM 72% | [14]; at 11.0 µM 98% | [14]; at 33.0 µM 99% | [14]; at 100.0 µM 98% | [15]; [17] 89% | [15]; at 50.0 µM 91.5%
inactive: [1]; at 1.2 µM 31% | [1]; at 3.7 µM 65% | [2]; at 1.2 µM -32% | [2]; at 3.7 µM 53% | [3]; at 1.2 µM 26% | [4]; at 1.2 µM 4% | [4]; at 3.7 µM 56% | [5]; at 1.2 µM 22% | [5]; at 3.7 µM 62% | [5]; [16] 24% | [6]; at 1.2 µM 28% | [6]; [16] 41% | [7]; at 1.2 µM -8% | [7]; at 3.7 µM 56% | [8]; [16] 1% | [8]; [17] -4% | [9]; at 1.2 µM 27% | [9]; at 3.7 µM 60% | [10]; [16] 0% | [10]; [17] -46% | [11]; at 1.2 µM -24% | [11]; at 3.7 µM -8% | [11]; [16] -2% | [11]; [17] -16% | [12]; at 1.2 µM 0% | [13]; at 1.2 µM 24% | [13]; at 3.7 µM 68% | [14]; at 1.2 µM 51% | [15]; [16] 51%

CC(C)OC(=O)Oc1ccccc1OC(=O)OC(C)C
inactive: [1]; at 1.2 µM -3% | [1]; at 3.7 µM -3% | [1]; at 11.0 µM 1% | [1]; at 33.0 µM 2% | [1]; at 100.0 µM -3% | [2]; at 1.2 µM -2% | [2]; at 3.7 µM -3% | [2]; at 11.0 µM -1% | [2]; at 33.0 µM -3% | [2]; at 100.0 µM -2% | [3]; at 1.2 µM -1% | [3]; at 3.7 µM 2% | [3]; at 11.0 µM 2% | [3]; at 33.0 µM -1% | [3]; at 100.0 µM 2% | [4]; at 1.2 µM 2% | [4]; at 3.7 µM 3% | [4]; at 11.0 µM 3% | [4]; at 33.0 µM 2% | [4]; at 100.0 µM 4% | [5]; at 1.2 µM -5% | [5]; at 3.7 µM -3% | [5]; [16] 1% | [5]; at 11.0 µM -2% | [5]; at 33.0 µM -1% | [5]; [17] 3% | [5]; at 50.0 µM 39.3% | [5]; at 100.0 µM -1% | [6]; at 1.2 µM 0% | [6]; at 3.7 µM -1% | [6]; [16] -15% | [6]; at 11.0 µM 0% | [6]; at 33.0 µM 0% | [6]; [17] -5% | [6]; at 50.0 µM 20.9% | [6]; at 100.0 µM -1% | [7]; at 1.2 µM -6% | [7]; at 3.7 µM -4% | [7]; at 11.0 µM -3% | [7]; at 33.0 µM 0% | [7]; at 100.0 µM 0% | [8]; [16] -2% | [8]; [17] -6% | [8]; at 50.0 µM 1.8% | [9]; at 1.2 µM 2% | [9]; at 3.7 µM 4% | [9]; at 11.0 µM 3% | [9]; at 33.0 µM 1% | [9]; at 100.0 µM 4% | [10]; [16] 26% | [10]; [17] 55% | [10]; at 50.0 µM 23.2% | [11]; at 1.2 µM 0% | [11]; at 3.7 µM 0% | [11]; [16] 15% | [11]; at 11.0 µM 4% | [11]; at 33.0 µM 7% | [11]; [17] 8% | [11]; at 50.0 µM 15.7% | [11]; at 100.0 µM 9% | [12]; at 1.2 µM -3% | [12]; at 3.7 µM -2% | [12]; at 11.0 µM -2% | [12]; at 33.0 µM -3% | [12]; at 100.0 µM -2% | [13]; at 1.2 µM 0% | [13]; at 3.7 µM 1% | [13]; at 11.0 µM 2% | [13]; at 33.0 µM 3% | [13]; at 100.0 µM 3% | [14]; at 1.2 µM -1% | [14]; at 3.7 µM 0% | [14]; at 11.0 µM 1% | [14]; at 33.0 µM 1% | [14]; at 100.0 µM 2% | [15]; [16] -20% | [15]; [17] -7% | [15]; at 50.0 µM -9.1%
